HT1080 IDH1KD tx = HT-1080 IDH1 knockdown cell toxicity (counter line) | AID 686971 | hit rate 2% among 360,000 | Potency, µM (highest dose often 46.1 µM), for the others: at the top dose activity, negative = toxicity, usual class: cytotoxic | HT-1080 IDH1 knockdown viability, ATP luminescence, 48 h;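 further: 0% = DMSO wells and -100% = cell-free medium wells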
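Using the IDH1-knockdown HT-1080 line run in the same batch and compound series as the NT line, viability after 48 h at 37 °C was determined by CellTiter-Glo luminescence and expressed as % activity.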
TDP1 cell CPT = growth inhibition of DT40 Tdp1-/-;hTDP1 cells with camptothecin (screen for TDP1 inhibitors); hit rate 12% among 420,000; Potency, µM (top dose mostly 46.2 µM), without a hit: at the top dose activity change, negative = growth inhibition, hits mostly inhibitors; chicken DT40 Tdp1-/-;hTDP1 cells + 20 nM CPT, ATP luminescence, 48 h; further: nearly all actives have a fitted effect of over 55% in size
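Chicken DT40 Tdp1-/- cells complemented with human TDP1, 400 cells/well, exposed to compounds plus 20 nM camptothecin for at least 48 h at 37 C; viability read as ATP content by CellTiter-Glo luminescence.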
DT40 TDP1 no CPT = qHTS for Inhibitors of human tyrosyl-DNA phosphodiesterase 1 (TDP1): qHTS in cells in absence of CPT. DT40 Tdp1-/- hTDP1 cells, no CPT, ATP luminescence, 48 h. Potency, µM (series often up to 46.2 µM), without a hit: at the top dose activity change, negative = growth inhibition, hits mostly inhibitors. hit rate 15% among 420,000. AID 686978, 2013; further: nearly all actives have a fitted effect of over 55% in size
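Camptothecin absent (DMSO only). Human TDP1-complemented DT40 knockout cells, 400 cells/well, 37 °C for minimum 48 hr; ATP measured via CellTiter-Glo, 30 min dark incubation, luminescence.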
KB-V1 cytotox = kills drug-selected multidrug resistant KB-V1 cells. Potency, µM (series often up to 46.1 µM), usual class: cytotoxic. KB-V1 MDR cells viability, CellTiter-Glo, 72 h. hit rate 3.4% among 400,000; further: nearly all actives have a fitted effect of over 60% in size
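Potencies derive from concentration-effect curves fitted to normalized luminescence (CellTiter-Glo) of KB-V1 cells treated for 72 h at 37 degrees C in phenol-red-free DMEM containing 10% FBS.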
KB-3-1 cytotox = KB-3-1 parental cell cytotoxicity | Potency, µM (titrated, usually from 46.1 µM), usual class: cytotoxic | hit rate 1.4% among 400,000 | KB-3-1 viability, CellTiter-Glo ATP luminescence, 72 h; further: nearly all actives have a fitted effect of over 60% in size
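72 h, 37 °C compound treatment of KB-3-1 parental cells; CellTiter-Glo added, 10 min, luminescence read. Data corrected against DMSO-only plates and normalized before curve fitting.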
HT1080NT lethal = kills 2HG-producing HT-1080-NT fibrosarcoma cells; HT-1080-NT fibrosarcoma viability, CellTiter-Glo ATP luminescence, 48 h; Potency, µM (doses to about 46.1 µM), without a hit: at the top dose activity, negative = less viability, hits mostly cytotoxic; hit rate 1.6% among 360,000; AID 686970;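 further: NT is the 2HG producing partner of a matched IDH1 knockdown line; 0% = DMSO-treated cells and -100% = media-only wells without cells; nearly all actives have a fitted effect of over 55% in size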
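A 48-hour cytotoxicity screen used HT-1080-NT cells plated 2 hours before compound delivery. ATP-based CellTiter-Glo luminescence measured viability, normalized to DMSO and no-cell controls.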
* marks the source's active call; other numbers are inactive results; i = inactive; ? = inconclusive; . = no result shown; ! = not confirmed by another sample; [ ] = remark or other dose. In the library only some 19% were active in any assay of this set; here they are far more common. The call rests on the fitted dose curve; in most records, active means well fitted curve in the direction sought with a large enough effect; inconclusive means small, poorly fitted or top-dose-only effect, or another doubt; inactive means no such curve, though single readings can be large; an effect the other way counts as inactive or inconclusive. Unless noted, on the % scale 0 is the no-effect control and ±100 the full control effect; potency means the concentration at half of the fitted maximal effect.

SMILES	HT1080 IDH1KD tx	TDP1 cell CPT	DT40 TDP1 no CPT	KB-V1 cytotox	KB-3-1 cytotox	HT1080NT lethal
Clc1cccc(N/N=C(\Cc2nc3ccccc3[nH]2)c2ccccc2)c1	-23%	?	?	21µM*	?	4%
CC(C)CNC(=O)c1cc([N+](=O)[O-])ccc1N1CCCCC1	-1%	?	23µM*	i	i	-2%
Cc1noc(C)c1NC(=O)N(C)C[C@H]1OCc2cnnn2CCCC(=O)N([C@@H](C)CO)C[C@H]1C	10%	1%	-21%	i	i	12%
Cc1nn(CC(=O)N2CCOCC2)c(=O)c2nn(-c3ccccc3)c(C)c12	27%	-13%	26%	i	i	5%
CCCc1nc2c(C)cc(Br)cn2c1Cc1ccsc1	-9%	?	23µM*	i	i	-14%
CCOc1ccc(NC(=O)c2c(NC(=O)CN3CCCC3)sc3c2CCC3)cc1	3%	?	12µM*	.	.	1%
CC1=C(C(=O)N(C)C)CC(CC(=O)NC2CCCCC2)C(=O)N1CCC1=CCCCC1 (centres undefined)	2%	-5%	?	?	i	0%
O=[N+]([O-])c1cc(S(=O)(=O)Nc2ccccc2)ccc1N1CCN(c2ccc(O)cc2)CC1	-5%	?	?	i	i	4%
OC(CN1CCN(Cc2ccccc2)CC1)Cn1c2ccccc2c2ccccc21 (centres undefined)	?	23µM*	?	23µM*	?	?
CCn1c(C)cc(/C=C2/SC(=S)N(CC(=O)O)C2=O)c1C	20%	5%	-1%	i	i	15%
O=C(Nc1cc(Cl)cc(Cl)c1)C1CCC(=O)N1Cc1ccccc1Cl (centres undefined)	-21%	23µM*	?	?	?	-19%
Cc1cc(C)c(S(=O)(=O)Nc2ccc3oc(C)c(C(=O)OC(C)C)c3c2)cc1C	.	?	13µM*	?	i	.
COC(=O)c1sccc1S(=O)(=O)N1CCN(c2cccc(C)c2C)CC1	.	?	23µM*	i	i	.
FC(F)(F)c1cccc(-c2nnc(-c3ccccc3)c(N3CCOCC3)n2)c1	-28%	18µM*	16µM*	i	i	-21%[9.24 µM]
CCCCN(CCCC)CC(O)c1cc(Cl)cc2c1-c1ccc(Cl)cc1C2=Cc1ccc(Cl)cc1 (centres undefined)	.	8.9µM*	?	21µM*	?	.
COc1cc2c(cc1OC)C(COc1ccc(F)cc1)N(C(=O)c1ccc(S(=O)(=O)N3CCCC3)cc1)CC2 (centres undefined)	.	?	?	i	i	.
Cc1ccc2nc(-c3cccc(Br)c3)c(Cc3cccc(Cl)c3)n2c1	-24%	?	18µM*	i	i	-20%
O=S(=O)(NCC1CCCO1)c1ccccc1 (centres undefined)	0%	-5%	6%	i	i	-6%
CC[C@]12c3[nH]c4ccc(Cl)cc4c3CCN1C(=O)[C@@H](CC(=O)NC(C)(C)C)C[C@@H]2C(=O)N1CCN(C(=O)c2ccco2)CC1	-8%	15µM*	18µM*	i	i	-4%
O=C(Oc1cccc2cccnc12)c1cccc(N2C(=O)C3C4CCC(C4)C3C2=O)c1 (centres undefined)	?	4.1µM*	4.6µM*	i	i	?
Cc1ccc(-n2ncc3c(N4CCCCCC4)ncnc32)cc1Cl	.	-28%	-12%	i	i	.
O=c1c2c3c(sc2n(Cc2cc(=O)n4ccccc4n2)c(=O)n1-c1ccccc1)CCC3	.	2%	-9%	i	i	.
Cc1c(NC(=O)Nc2ccc(Cl)c(C(F)(F)F)c2)c(=O)n(-c2ccccc2)n1C	.	-25%	-21%	i	i	.
COc1cccc(N(CC(=O)NCCSCc2ccco2)S(=O)(=O)c2ccccc2)c1	-2%	-25%	?	i	i	-7%
COc1ccc(NC(=O)C(CC(C)C)NC(=O)C2CCC(C)CC2)c(OC)c1 (centres undefined)	-2%	15µM*	?	i	i	-7%
SMILES	HT1080 IDH1KD tx	TDP1 cell CPT	DT40 TDP1 no CPT	KB-V1 cytotox	KB-3-1 cytotox	HT1080NT lethal
COc1cc(/C=N/NC(=O)COc2c(C)cc([N+](=O)[O-])cc2C)ccc1OC(=O)c1ccccc1Br	-11%	?	?	i	i	-11%
COc1ccccc1C(=O)Nc1cccc2nc(C)ccc12	?	14%	2%	i	i	?
CCOC(=O)Nc1cccnc1Sc1ccc(Cl)cc1	-3%	-23%	-26%	i	i	1%
COCCCNC(=O)C[C@@H]1C[C@@]2(C(=O)OC)CCCCC=C2N(Cc2ccccc2)C1=O	1%	-3%	-10%	i	i	4%
CC(=O)c1cccc(NC(=O)Cn2ccn3nc(-c4ccccc4)cc3c2=O)c1	.	7%	3%	i	i	.
Cc1[nH]n(-c2ccc(Br)cc2)c(=O)c1C=Nc1ccc(S(=O)(=O)Nc2nccs2)cc1	-20%	?	?	?	i	-28%
Cc1cc(N/N=C/c2ccncc2)nc2ccccc12	-4%	-26%	?	6.5µM*	?	7%
CCOc1ccc(-c2cc(C(=O)NCc3ccc(C)cc3)c3ccccc3n2)cc1	.	-17%	-14%	i	i	.
O=C(CCn1c(=O)c2cccn2c2ccccc21)Nc1ccc(F)cc1	?	?	12µM*!	i	i	?
COc1cccc(CNc2ncnc3onc(C)c23)c1	.	13µM*	9.2µM*	i	21µM*	.
Cc1cc(=O)[nH]c(N/N=C/C2=C(N3CCOCC3)C(=C\c3ccc(Cl)cc3)/CC2)n1	-28%	21µM*	16µM*	?	i	-28%
O=C(N/N=C/c1ccccn1)c1cc(-c2cccc3ccccc23)n[nH]1	-24%	?	-27%	i	i	-29%
COc1cccc(C2C(C(N)=O)=C(C)Nc3ncnn32)c1 (centres undefined)	.	4%	3%	i	i	.
C=CCN(Cc1nc(-c2ccccc2)no1)C(=O)c1ccoc1C	4%	29µM*	?	?	i	-1%
CCc1ccc(CNC(=O)c2ccc(NC(=O)N3CCSc4ncccc43)cc2)cc1	.	?	?	i	i	.
CC(=O)N1CCCc2cc(S(=O)(=O)N(CC(C)C)CC(C)C)ccc21	-29%	26µM*	?	i	i	-23%

High-throughput results (PubChem)
